PKA-R2B act: activates the human PKA-R2B holoenzyme complex. P22694+P31323. PKA-R2B holoenzyme dissociation, Cy5-IP20 fluorescence polarization; R2B truncated from residue 108, S112A mutant; 0% DMSO only, 100% 113 µM cGMP. activation, % at 11.4 µM. 0.079% of 340,000 active;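 active = activation above a cutoff set at the mean over all compounds plus 3 SD, cut at about 18% in these data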;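 also: higher means more holoenzyme dissociation and a rise in polarization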
Target sequence (P31323 whole entry, looked up, other chains not shown, the tested form may be a part): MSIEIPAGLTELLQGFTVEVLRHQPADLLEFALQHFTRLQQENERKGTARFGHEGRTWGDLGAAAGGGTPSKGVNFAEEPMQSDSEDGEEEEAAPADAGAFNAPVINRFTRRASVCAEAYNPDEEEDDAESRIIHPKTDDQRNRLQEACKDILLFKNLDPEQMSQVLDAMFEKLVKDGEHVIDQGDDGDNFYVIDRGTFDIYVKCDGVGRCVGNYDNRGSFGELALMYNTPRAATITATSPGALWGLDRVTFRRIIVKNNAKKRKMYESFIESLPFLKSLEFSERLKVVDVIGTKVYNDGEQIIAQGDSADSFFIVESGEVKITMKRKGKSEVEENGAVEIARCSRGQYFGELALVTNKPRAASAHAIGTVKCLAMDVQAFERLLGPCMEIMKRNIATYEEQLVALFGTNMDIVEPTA
MsrA inh: bovine MsrA inhibition; inhibition, % at 15.5 µM; purified bovine MsrA, absorbance read-out; 0.75% of 360,000 active
bovine MsrA act: activators of bovine methionine sulfoxide reductase A; 0.3% of 360,000 active; purified bovine MsrA, absorbance read-out; activation, % at 10.6 µM; in the data active = activation above about 7.5%
PKA-R1A act: activators of PKA-R1A complex | 0.083% of 340,000 active | activation, % at 11.4 µM | PKA-R1A dissociation, Cy5-IP20 fluorescence polarization; scaled: DMSO 0%, 113 µM cGMP 100% | P00514+P68181;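 active = percent activation above the mean of all tested compounds plus 3 SD, cut at about 19% in these data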;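 also: higher means more PKAc released from R1A so a rise in polarization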
MsrA activ conf: bovine methionine sulfoxide reductase A activation confirmed; shares compounds with bovine MsrA act; 12% of 1,000 active; activation, % at 10.6 µM; AID 602270; purified bovine MsrA, absorbance read-out; in the data active = activation above about 4%;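 also: enzyme coupled to thioredoxin and thioredoxin reductase with NADPH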
MsrA inh confirm: bovine MsrA inhibition, confirmed. shares compounds with MsrA inh. purified bovine MsrA, absorbance read-out. inhibition, % at 15.5 µM. 41% of 2,300 active;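 also: coupled to thioredoxin reductase with NADPH and selenocystamine and DMSO as substrate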
A number is an active result; i = inactive; nt = not tested or not shown. Only some compounds are listed: those with a hit (about 1.1% of all), similar ones and a draw of the others. Rule as the data show it, unless noted: active = inhibition above about 4.5%; inactive = the rest.

SMILES | PKA-R2B act | MsrA inh | bovine MsrA act | PKA-R1A act | MsrA inh confirm | others
COc1ccc(-c2cc(=NCCC(=O)O)c3cc(C)ccc3o2)cc1 | i | 4.8 | i | i | 4.6
O=c1[nH]c(=O)n(-c2cccc(Cl)c2)c(O)c1C=NCCCN1CCOCC1 | i | 13 | i | i | 6.8
ClCCN(CCCl)c1ccc(C=NNc2ncccn2)cc1 | i | 6.2 | i | i | 7.4
O=c1[nH]c(=S)n(Cc2ccc(F)cc2)c(O)c1C=NCc1cccnc1 | i | 4.8 | i | i | i
O=C(NN=Cc1ccc(N(CCCl)CCCl)cc1)c1cc(=O)[nH]c(=O)[nH]1 | i | i | i | i | nt
CCn1nc(/C=C/c2ccccc2)nc2c(=O)n(C)c(=O)nc1-2 | nt | 5.3 | i | nt | 4.6
O=c1[nH]c(=S)n(C2CC2)c(O)c1C=NCC1CCCO1 (stereo not drawn) | i | 6.2 | i | i | i
O=C(Nc1ccccc1)N1Cc2cc(Br)ccc2-n2nncc2C1 | nt | i | nt | nt | nt
O=c1[nH]c2cc(Cl)ccc2n1C1CCN(Cc2ccc(-c3nc4ccc(F)cc4nc3-c3ccccc3)cc2)CC1 | nt | i | nt | nt | nt
Cc1cc(N2CCNC[C@@H]2C)ccc1N1CC[C@@H](O)C1 | nt | i | nt | nt | nt
C=CCn1c(O)c(/C=C/C=Nc2ccccc2)c(=O)[nH]c1=O | i | 5.7 | i | i | i
N#C/C(=C\c1ccc(O)cc1)C(=O)O (tested in a mixture with another compound) | i | 4.7 | i | i | i
CCOP(=O)(CCP(=O)(OCC)OCC)OCC.C[CH2][Sn]([Cl])([Cl])[CH2]C | i | 56 | i | i | 51
CC1([N+](=O)[O-])COP(=O)(Nc2cccc(Cl)c2)OC1 (stereo not drawn) | i | i | i | i | nt
CC(C)n1c(O)c(C=NCc2ccccc2)c(=O)[nH]c1=S | i | 5.2 | i | i | i
O=C(/C=C/C=C/c1ccccc1)CC1(O)C(=O)Nc2ccccc21 (stereo not drawn) | i | 7.2 | i | i | 5.6
COC(=O)C1=C(c2ccc(S(C)(=O)=O)cc2)C[C@@H]2CC[C@H]1N2C(=O)NCCO | i | i | i | i | nt
O=C(NCCN1CCOCC1)c1ccc(Cl)nc1 | i | i | i | i | nt
CCCN(CCC)C1CCc2ccc(O)cc2C1 (stereo not drawn) | i | i | i | i | nt
COC(=O)C1C2c3ccccc3OC1(C)N=c1s/c(=C/c3cnn(C)c3C)c(=O)n12 (stereo not drawn) | i | i | i | i | nt
Clc1ccc([C@H]2CC3CCC2N3)cn1 (stereo partly drawn) | nt | i | nt | nt | nt
COc1ccc(CC(=O)N2CCN(C)CC2)cc1OC | i | i | i | i | nt
O=C(NCCN1CCC2(CC1)C(=O)NCN2c1ccccc1)c1cc(C(F)(F)F)ccc1C(F)(F)F | nt | i | nt | nt | nt
N#Cc1ncc(N=Cc2ccc(N(CCCl)CCCl)cc2)s1 | i | 5.0 | i | i | 6.2
Cc1ccsc1C(=O)C1CCCN(Cc2cnc(N3CCCC3)s2)C1 (stereo not drawn) | i | i | i | i | nt
SMILES | PKA-R2B act | MsrA inh | bovine MsrA act | PKA-R1A act | MsrA inh confirm | others
O=C(N/N=C/c1c(O)n(Cc2ccc(F)cc2)c(=O)[nH]c1=O)c1ccccc1O | i | i | i | i | nt
COc1ccc(-c2cc(=Nc3ccccc3)c3cc(C)ccc3o2)cc1 | i | i | i | i | nt
CC[n+]1c(-c2ccccc2)c2cc(N)ccc2c2ccc(N)cc21 | i | 44 | 9.2 | i | 49 | MsrA activ conf=i
COc1ccc(CC(=O)C2C(=O)N(C)c3ccccc32)cc1OC (stereo not drawn) | i | 4.9 | i | i | i
CC(Cc1ccccc1)N(C)CC1C(=O)C2CCC1C2 (stereo not drawn) | i | i | i | i | nt
N#Cc1ccc2nc(-c3ccc(CN4CCC(n5c(=O)[nH]c6cc(Cl)ccc65)CC4)cc3)c(-c3ccccc3)nc2c1 | nt | i | nt | nt | nt
O=C(NN=Cc1ccc(N(CCCl)CCCl)cc1)C(=O)c1c[nH]c2ccccc12 | i | 6.0 | i | i | i
O=c1[nH]c(=S)n(Cc2ccc(F)cc2)c(O)c1C=NCC1CCCO1 (stereo not drawn) | i | 5.7 | i | i | i
Cc1cccc2nc(-c3ccccc3)c(-c3ccc(CN4CCC(n5c(=O)[nH]c6cc(Cl)ccc65)CC4)cc3)nc12 | nt | i | nt | nt | nt
O=C(NCCN1CCC2(CC1)C(=O)NCN2c1ccccc1)c1ccccc1C(F)(F)F | nt | i | nt | nt | nt
COc1ccc(NC(=O)N2C[C@@H]3C[C@@H](C2)c2cccc(=O)n2C3)c(OC)c1 | i | i | i | i | nt
CN1OC[C@@H]2CN3C4(C[C@@H]21)c1ccccc1C3(c1ccccc1)c1ccccc14 | nt | i | nt | nt | nt
O=C(Cc1cc(=O)oc2cc(O)ccc12)NN=Cc1ccc(N(CCCl)CCCl)cc1 | i | 7.3 | i | i | 6.1

Source: PubChem
